Measured values published in the supplement of paper PMC6555819.

What follows are sequences tested on THRa:RXRa (NR concentration 90 nM, RXRa partner concentration 90 nM) (assay: PBM binding z-score (relative to random genomic background probes); higher = stronger binding; sequences stand for … in GC…GCGATTGACAGCGTAGAATGAAGG).
In short: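 Probes were double-stranded and carried 34-nt variable regions with direct-repeat seeds, single-nucleotide variants, half-site ablations and random human genomic background sequences, printed on custom Agilent 4×180K protein-binding microarrays. Arrays were incubated 1 h with ligand-free nuclear receptor dimers in PBS pH 7.4, 2% milk, 0.02% Triton X-100, 1 mM DTT, 0.2 mg/mL BSA and 0.4 mg/ml salmon testes DNA. Antibodies against each partner (one per run) detected binding, and scanned fluorescence was regression-normalized. Binding z-scores use the random background probes as reference.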

Going from CCAGACAGGTGAGAAGGTCACTCAGCCTCGATTA to ATAGGTAGGTTATCGGGTCATTCAGTTTGCGCAT, the PBM binding z-score rises from 2.46 to 3.41.

Compared with CCCTACGGGTCAAGGTTATAGCACGGGTGGTACG, ATCGAAATGTCGACGAGGTGAGTATACACCGTTT is lower in PBM binding z-score: 3.07 for the first, 1.43 for the second.

First: ATACCAAGGTGATCGTGAGGTCGTTGAGACTAAC
Second: CCGACTGGGGCAAAGGTTAGCATACTCAGTACGA
The PBM binding z-score of the first is higher: 3.4 for the first, 0.962 for the second.

Going from CCTTACGGGTCACTGACAGGGTATAGCATTTGGA to CGTCTAAGGTCAATGCTAGGTCAGTGAAAGCATT, the PBM binding z-score rises from 2.32 to 4.67.

Compared with ATCGAAAGGTCGTGAGGTGAGTATGCAGAAAGGC, CCTGCTAGGTCATGATCAGCTAATCTACAGTATG is lower in PBM binding z-score: 3.56 for the first, 2.75 for the second.

First: ATCTCTAGGTCACAAGTTCAGTGAAAGAGAGGAC
Second: TAGCCTAGGTCATTCATGGGCCAGTATAGAAAGC
The PBM binding z-score of the first is higher: 3.4 for the first, 2.71 for the second.

First: AGAACGAGTGCACGCTGAGTTGATAGCAGAGTAG
Second: TCTTGTAAATCAGCAGGTTAAGAAAGCTGGCCAA
The PBM binding z-score of the first is lower: -0.0909 for the first, 0.32 for the second.

Compared with GCTAGCAGACCATTTGGGTCACTCAATGACGGGC, CGTCAAAGTTCAAGGTAACGTAGCAGAAAGCAGC is higher in PBM binding z-score: 1.38 for the first, 3.01 for the second.

First: GCTAGTTGGCCAGTAAAAGGTCACACACCGGTCG
Second: TAGCCTAGGTCATGCGGGCAAGTATAGTGTCGGC
The PBM binding z-score of the first is higher: 3.55 for the first, 2.89 for the second.

Compared with ATATGTAGGTTAAGGGTCATCCAGGTTGGTTCGC, CCTACTGGGCCAAAAAGGTCATTGCTGCCGATAA is lower in PBM binding z-score: 3.69 for the first, 2.99 for the second.

Going from GCTAGTTGGTCAGTAAAAGGTCACACGCCGGTCG to GCTCGGAGGACATGGTCAGAGCTTTGTCCGTAGA, the PBM binding z-score falls from 3.72 to 0.524.

Going from TCATATAGGTAAAATGTGAAAGTCGGTGTGGTAA to CTCGAAAGTTCGTGCTCAGGTGAGTATACCAAAC, the PBM binding z-score rises from -0.0922 to 2.86.

First: CGTCAAAGTTCAACTAAGGAAACGTAAAGCACGC
Second: AGGATGAGGTTAAGATCAGGGAAACAGAATACAT
The PBM binding z-score of the first is higher: 4.5 for the first, 2.66 for the second.

Going from CCTATTAGTTGACCATCAGGGCAACCGAAGCTCG to CCGAGTAGGTTATGAGGCATTCAGGCAACGGTGA, the PBM binding z-score falls from 1.19 to 0.303.

Going from TGAATGAGGTTATAAGATCAGGTAACGTTGCAAA to TAGCCTAGGTCATGGACCAGTATACCACGCGAAC, the PBM binding z-score rises from 2.61 to 3.18.

Going from GCTAGCAGGCCATTTGGGTCACTCGATGACGGGC to ACTAGTTTGTCAGCTGAGGTCACACACAATTCGG, the PBM binding z-score rises from 1.66 to 4.42.

Going from TCTAGCAGGCCAGAGGGTCCCTCAAGAGGTACGG to GCTATTAGTTGAAAGGGCAACCAAATGATTCTCG, the PBM binding z-score rises from -0.666 to 0.682.

Going from CGAACTAGGTCATGCAGGACAGTGAATACATTGA to CCTAGCAGGTCAGGGTCACTCAAGCATTTCGCTT, the PBM binding z-score rises from 2.96 to 3.71.

Compared with AGAATGAGGTTCTTAAGATCAGGGAATTGCGGTC, TTACCAAGGTAAAGGTCGTTGATCCCTCTGTAGA is higher in PBM binding z-score: 0.365 for the first, 2.48 for the second.

Compared with GCTTACGGGTCAAAGGTAATAGCATGAATAGAAT, TCATATAGGTAATATAGGTGAAAGTCGGCATCTA is lower in PBM binding z-score: 3.07 for the first, 0.364 for the second.
